{"source": "PubChem BioAssay (Tox21)", "note": "Records with an inconclusive call do not appear. Calls of active or inactive are those of the source. The call rests on the fitted dose curve; in most records, active means well fitted cell-killing curve with a large enough effect in the repeat runs; inconclusive means weak or mixed curves, or effect the other way; inactive means flat fitted curve, though single readings scatter.", "data": [{"test": "qHTS RealTime-Glo MT Cell Viability Assay in HEK293 cells - 0 hour (AID 1224880); further: top concentration of the series differs between compounds; on the % scale 0 is the no-effect control and ±100 the full control effect; nearly all actives have a fitted effect of over 45% in size", "settings": "RealTime-Glo luminescence; series mostly up to 76.8 µM; activity change, negative = cytotoxicity: at the top concentration", "description": "U.S. Tox21 Program National Center for Advancing Translational Sciences [NCATS] NIH Chemical Genomics Center [NCGC] U.S. Environmental Protection Agency [EPA] National Institutes of Environmental Health Sciences [NIEHS] National Toxicology Program [NTP] U.S. Food and Drug Administration [FDA] Tox21 Assay Overview: Measure of cell viability is critical in the cell-base assay. Analysis of cell viability is necessary for the characterization of cell responses to cytotoxic drugs and environmental stress. A RealTime-Glo MT Cell Viability Assay to monitor cell viability in real time of continues cell culture during 40 hours of compound treatment was used to screen Tox21 10K library compounds in Hek293 cells. The RealTime-Glo MT Cell Viability Assay is a nonlytic, homogeneous, bioluminescent method to measure cell viability in real time using a simple, plate-based method. The assay involves adding NanoLuc luciferase and a cell-permeant prosubstrate to cells in culture. Viable cells reduce the proprietary prosubstrate to generate a substrate for NanoLuc luciferase. This substrate diffuses from cells into the surrounding culture medium, where it is rapidly used by the NanoLuc Enzyme to produce a luminescent signal. The signal correlates with the number of viable cells, making the assay well suited for cytotoxicity studies.\nTox21 Assay Protocol Summary: The mixture of Hek293 cell suspension and reagents were dispensed at 600cells/6 ul/well in 1536-well tissue culture treated black solid bottom plates using a Multidrop dispenser. After the assay plates were incubated at a 37 C/5% CO2 incubator for 5 hours, 23 nL of compounds dissolved in DMSO, positive and negative controls was transferred to the assay plate by a pintool work station. The plates were incubated at 37 C for 40 hours. The luminescence intensity were measured at 0h, 8h, 16h, 24h, 32h and 40h time points using ViewLux plate reader during compound treatment.", "values": [{"compound": "C#CC(C)N(C)C(=O)Nc1ccc(Cl)cc1", "note": "(stereo not given)", "activity change, negative = cytotoxicity": "-0.208% (inactive)"}, {"compound": "CC(=O)N[C@@H](CCC(=O)O)C(=O)O", "activity change, negative = cytotoxicity": "-5.82% [at 35.3 µM] (inactive)"}, {"compound": "COc1cc2c(cc1OC)C(=O)CC2", "activity change, negative = cytotoxicity": "0.272% [at 35.3 µM] (inactive)"}, {"compound": "OCCC(F)(F)C(F)(F)C(F)(F)C(F)(F)C(F)(F)C(F)(F)C(F)(F)C(F)(F)F", "activity change, negative = cytotoxicity": "-2.93% (inactive)"}, {"compound": "N#Cc1ccc(C(=O)O)cc1", "activity change, negative = cytotoxicity": "11.1% (inactive)"}, {"compound": "Brc1ccc(-c2ccccc2)cc1", "activity change, negative = cytotoxicity": "-5.28% (inactive)"}, {"compound": "CNS(=O)(=O)CCc1ccc2[nH]cc(C3CCN(C)CC3)c2c1", "activity change, negative = cytotoxicity": "-5.87% [at 35.3 µM] (inactive)"}, {"compound": "CC(C)(C)c1nnc(NS(=O)(=O)c2ccc(N)cc2)s1", "activity change, negative = cytotoxicity": "-13.8% [at 35.3 µM] (inactive)"}, {"compound": "Cc1ccc(S(=O)(=O)O)c(C)c1", "activity change, negative = cytotoxicity": "-1.92% (inactive)"}, {"compound": "CC(=C(CCOC(=O)C(C)C)SSC(CCOC(=O)C(C)C)=C(C)N(C=O)Cc1cnc(C)nc1N)N(C=O)Cc1cnc(C)nc1N", "activity change, negative = cytotoxicity": "1.12% [at 35.3 µM] (inactive)"}, {"compound": "NCCN1CCOCC1", "activity change, negative = cytotoxicity": "8.8% (inactive)"}, {"compound": "CCCCCOC(=O)CCC", "activity change, negative = cytotoxicity": "-4.88% (inactive)"}, {"compound": "CCN(C)C(=O)Oc1cccc([C@H](C)N(C)C)c1", "activity change, negative = cytotoxicity": "-3.22% [at 35.3 µM] (inactive)"}, {"compound": "O=C1CC(c2ccc(Cl)cc2)CC(=O)N1", "activity change, negative = cytotoxicity": "0.0706% [at 35.3 µM] (inactive)"}, {"compound": "CCOCCOC(=O)/C=C/c1ccc(OC)cc1", "activity change, negative = cytotoxicity": "4.83% [at 35.3 µM] (inactive)"}, {"compound": "CCCOC(OCCC)OCCC", "activity change, negative = cytotoxicity": "-1.29% (inactive)"}, {"compound": "CC(C)=CCOC(=O)c1ccccc1", "activity change, negative = cytotoxicity": "2.05% (inactive)"}, {"compound": "CCOC(=O)[C@H](CCc1ccccc1)N[C@@H](C)C(=O)N1C(=O)N(C)C[C@H]1C(=O)O", "activity change, negative = cytotoxicity": "2.87% [at 35.3 µM] (inactive)"}, {"compound": "COc1cc(NS(=O)(=O)c2ccc(N)cc2)nc(OC)n1", "activity change, negative = cytotoxicity": "-2.93% [at 35.3 µM] (inactive)"}, {"compound": "C=C1CC/C=C(\\C)CC[C@@H]2[C@@H]1CC2(C)C", "activity change, negative = cytotoxicity": "-0.112% (inactive)"}, {"compound": "CC(C)(C)c1cc(CCC(=O)NN)cc(C(C)(C)C)c1O", "activity change, negative = cytotoxicity": "24.7% (inactive)"}, {"compound": "COc1ccc(C2CNC(=O)C2)cc1OC1CCCC1", "note": "(stereo not given)", "activity change, negative = cytotoxicity": "-10.8% [at 35.3 µM] (inactive)"}, {"compound": "COc1cc(C(=S)N2CCOCC2)cc(OC)c1OC", "activity change, negative = cytotoxicity": "6.83% [at 35.3 µM] (inactive)"}, {"compound": "CCc1ccc(C=O)cc1", "activity change, negative = cytotoxicity": "8.62% (inactive)"}, {"compound": "CC(=O)Nc1cccc(C)c1", "activity change, negative = cytotoxicity": "-2.37% (inactive)"}, {"compound": "C=C(C)C(=O)OCCNC(C)(C)C", "activity change, negative = cytotoxicity": "8.21% (inactive)"}, {"compound": "COc1cc(N)ccc1C", "activity change, negative = cytotoxicity": "9.51% (inactive)"}, {"compound": "O=S(O)(O)=S", "activity change, negative = cytotoxicity": "1.11% [at 6.97 µM] (inactive)"}, {"compound": "CC(C)OC(=O)CCCCC(=O)OC(C)C", "activity change, negative = cytotoxicity": "16.3% (inactive)"}, {"compound": "CC(C)CC(=O)O", "activity change, negative = cytotoxicity": "-5.5% (inactive)"}, {"compound": "C[C@H](CCC(=O)O)[C@H]1CC[C@H]2[C@@H]3C(=O)C[C@@H]4CC(=O)CC[C@]4(C)[C@H]3CC(=O)[C@]12C", "activity change, negative = cytotoxicity": "8.9% [at 35.3 µM] (inactive)"}, {"compound": "CCn1ccc(NS(=O)(=O)c2ccc(N)cc2)nc1=O", "activity change, negative = cytotoxicity": "6.99% [at 35.3 µM] (inactive)"}, {"compound": "COc1ccc(Br)c(C)c1", "activity change, negative = cytotoxicity": "-2.21% (inactive)"}, {"compound": "CC(C)(C)NC(N)=O", "activity change, negative = cytotoxicity": "0.989% (inactive)"}, {"compound": "O=C(O)c1cc(Cl)cc([N+](=O)[O-])c1Cl", "activity change, negative = cytotoxicity": "5.18% (inactive)"}, {"compound": "CC(C)NCC(O)COc1cccc2[nH]ccc12", "note": "(stereo not given)", "activity change, negative = cytotoxicity": "-5.03% [at 35.3 µM] (inactive)"}, {"compound": "C=C(C)C(=O)OCC(C)(C)COC(=O)C(=C)C", "activity change, negative = cytotoxicity": "2.03% (inactive)"}, {"compound": "COCCOCCOCCOCCOCCO", "activity change, negative = cytotoxicity": "-4.7% (inactive)"}, {"compound": "CC(C)CCCC(C)(C)O", "activity change, negative = cytotoxicity": "-2.11% (inactive)"}, {"compound": "O=C(OCC(COC(=O)c1cccnc1)(COC(=O)c1cccnc1)COC(=O)c1cccnc1)c1cccnc1", "activity change, negative = cytotoxicity": "7.89% [at 35.3 µM] (inactive)"}]}]}
